# In PubChem BioAssay AID651661 (Broad Institute, 2012):
# Values joined by “and” are separate entries in the source; they are usually repeats but may differ in a detail not shown here. Equal values may be shown once. Among all 350,000 compounds or so, about 2,300 (0.66%) were called active. The sample holds actives, similar compounds and a random draw of the others, so the mix is not that of the screen. Unmarked numbers belong to inactive results.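 The calls were made as follows: active = mean inhibition of at least 50% after viability correction, with every replicate also passing that limit; inconclusive = mean reaches 50% but only one of two replicates passes; inactive = the rest.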
# Experiment: blockers of EWS/Fli transcriptional output – A673 cells, NR0B1 luciferase, luminescence, MLPCN library, primary screen (AID 651661);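 also: firefly luciferase signal divided by Alamar Blue viability fluorescence both relative to DMSO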
# Details: A673 NR0B1-luciferase reporter, viability-normalised; at 12.6 µM; stronger effect = higher value
row,Compound,inhibition
1,CCOC(=O)[C@]12Cc3ccccc3[C@H]1N(C1CCCCC1)C(=O)c1cc(OC)ccc12,56.3% (active)
2,C[C@]12CCC3C(CC[C@H]4C[C@@H](O)CC[C@]34C)C1CC[C@@H]2O (stereo not given in full),-5.07%
3,COC(=O)C[C@@H]1CC[C@@H]2NC[C@@H](O)COC[C@H]2O1,-11.3%
4,O=C1NC(=O)N(Cc2ccco2)C(=O)/C1=C\c1ccc(-c2ccc(F)cc2)o1,20%
5,CC1C(=O)OC2CCN3CC=C(COC(=O)C(C)(O)C1(C)O)C23 (stereo not given),0.572%
6,CCC(C)NC1(c2ccccc2)CCCCC1 (stereo not given),-1.85%
7,Brc1ccc2c(c1)CNCc1cnnn1-2,-10.6%
8,COc1cccc(-c2nc3ccc(N4CCN(C)CC4)cc3[nH]2)c1,54% (active)
9,O=C(O)COc1ccccc1/C=C1\C(=O)NC(=O)N(CCC2=CCCCC2)C1=O,2.19%
10,COC(=O)[C@H]1[C@H](CO)[C@H]2Cn3c(ccc(-c4cccc(F)c4)c3=O)[C@@H]1N2Cc1ccccc1,-28.1%
11,O=c1[nH]c2ccccc2n1C1CCN(C(c2ccccc2)c2nnnn2Cc2ccccc2)CC1 (stereo not given),21.9%
12,Cc1cc(N2CCNC[C@@H]2C)ccc1N1CC[C@H](O)C1,-8.38%
13,O=C(O)[C@@H]1[C@@H](CO)[C@@H]2Cn3c(ccc(-c4ccccc4F)c3=O)[C@H]1N2C(=O)c1cccnc1,-3.75%
14,CCOC(=O)[C@]12Cc3cc(OC)ccc3[C@H]1N(C(C)C)C(=O)c1ccccc12,16.8%
15,O=C1NC(=O)N(CCc2ccc(F)cc2)C(=O)/C1=C/C=C/c1ccccc1,66.1% (active)
16,COc1ccc(C#Cc2ccc([C@H]3[C@H](CO)N4CCCCN(C(=O)Cc5ccccc5)C[C@@H]34)cc2)cc1,-12.7%
17,C[C@]12CCC3C(CC[C@H]4C[C@@H](O)CC[C@]34C)C1C[C@@H](O)[C@H]2O (stereo not given in full),0.611%
18,Cc1nc2ccc(N3CCN(C)CC3)cc2nc1C,1.28%
19,C[C@@H]1CN([C@H](C)CO)C(=O)CCCn2cc(nn2)CO[C@@H]1CN(C)C(=O)Oc1cccc2ccccc12,4.15%
20,OC[C@@H]1[C@H]2c3ccccc3NC[C@H]2N1Cc1cccnc1,3.74%
21,COC1C(O)C(C)OC(OC2CCC3(C=O)C(CCC4C3CCC3(C)C(C5=CC(=O)OC5)CCC43O)C2)C1O (stereo not given),61.9% (active)
22,CCN(CC)C(=O)[C@@H]1C=C2c3cccc4[nH]c(Br)c(c34)C[C@H]2N(C)C1,-3.36%
23,CN(C)CC1Oc2ccccc2OC1(O)c1ccccc1 (stereo not given),55.9% (active)
24,CC(=O)NCC1=C(c2ccc3ccccc3c2)C[C@@H]2CC[C@H]1N2Cc1ccco1,9.45%
25,O=C(NC[C@@H]1CC[C@H]2NC[C@H]2O1)C1CCCC1,-22.4%
26,COc1cc(OC)cc(C(=O)NCCN2CCC3(CC2)C(=O)NCN3c2ccccc2)c1,-1.8%
27,O=C(NCC1=C(c2ccc3ccccc3c2)C[C@@H]2CC[C@H]1N2Cc1ccco1)c1cccs1,2.23%
28,C[C@]12CC[C@H](O)C[C@H]1CC[C@@H]1C2CC[C@]2(C)[C@@H](C3=CC(=O)OC3)[C@@H](O)C[C@]12O (stereo not given in full),64.9% (active)
29,O=c1[nH]c2ccccc2n1C1CCN(C(c2ccnc3ccccc23)c2nnnn2Cc2ccccc2)CC1 (stereo not given),6.09%
30,C[C@H]1CN([C@@H](C)CO)C(=O)CCCn2nncc2CO[C@H]1CN(C)C(=O)Oc1cccc2ccccc12,-6.63% and -4.29% and 4.35%
